{"source": "the emibetuzumab library of Makowski et al. (2022)", "parents": {"B1": {"name": "VH:VL chains; a variant is named by its letters at X, in order (parent)", "chain 1": "QVQLVQSGAEVKKPGASVKVSCKASGYTFTDYXMHWVRQAPGQGLEWMGXVNPNXXXTTYNQKFEGRVTMTTDTSTSTAYMELRSLRSDDTAVYYCARXNXLDXWGQGTTVTVSS", "chain 2": "DIQMTQSPSSLSASVGDRVTITCSVSSSVSSIYLHWYQQKPGKAPKLLIYSTSNLASGVPSRFSGSGSGTDFTLTISSLQPEDFATYYCQVYSGYPLTFGGGTKVEIK"}}, "note": "Some of the results follow. How many sequences the whole screen found active is unknown."}
{"variants_of": "B1", "experiment": "yeast display scFab, FACS + sequencing", "conditions": "with MET", "outline": "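Antigen binding was called positive for sequences present in both antigen-positive samples and negative for those present only in the input. These calls came from deep sequencing, in two replicates, of round-3 sorted and input populations from a heavy-chain CDR mutant scFab yeast surface library. The library was first enriched twice magnetically on HGFR-Fc-coated Protein A beads and then by FACS, gating the top 50% antigen-positive cells after 3 h labelling at room temperature with 1 nM HGFR-Fc plus anti-Myc in PBSB with 1% milk.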"}
{"variant": "YKTGGSGA", "antigen binding call": "binds"}
{"variant": "VKTGGAGA", "antigen binding call": "no binding"}
{"variant": "DATGGSGA", "antigen binding call": "no binding"}
{"variant": "YRGRSSWD", "antigen binding call": "binds"}
{"variant": "YRGRDSWD", "antigen binding call": "binds"}
{"variant": "YRGKASWD", "antigen binding call": "binds"}
{"variant": "DAGTGSWD", "antigen binding call": "no binding"}
{"variant": "VTTKSSSA", "antigen binding call": "no binding"}
{"variant": "ATATADWA", "antigen binding call": "no binding"}
{"variant": "DKRKGVAF", "antigen binding call": "no binding"}
{"variant": "VRAEGSSV", "antigen binding call": "binds"}
{"variant": "VEAGDSWV", "antigen binding call": "no binding"}
{"variant": "VRAGDSSV", "antigen binding call": "binds"}
{"variant": "VRTEDFGV", "antigen binding call": "no binding"}
{"variant": "VRAGDDGV", "antigen binding call": "no binding"}
{"variant": "VRTEDDWV", "antigen binding call": "no binding"}
{"variant": "VKGRASSV", "antigen binding call": "no binding"}
{"variant": "VRTEDSSV", "antigen binding call": "binds"}
{"variant": "VRRKSSSV", "antigen binding call": "binds"}
{"variant": "VTGTASSV", "antigen binding call": "no binding"}
{"variant": "VTEEGSSV", "antigen binding call": "no binding"}
{"variant": "VETEGSSV", "antigen binding call": "no binding"}
{"variant": "VETEGDGV", "antigen binding call": "no binding"}
{"variant": "ATGANAGD", "antigen binding call": "no binding"}
{"variant": "AETGASLS", "antigen binding call": "no binding"}
{"variant": "DTKAADWV", "antigen binding call": "no binding"}
{"variant": "SRRRGALD", "antigen binding call": "binds"}
{"variant": "SAREGALD", "antigen binding call": "no binding"}
{"variant": "DREGGVSD", "antigen binding call": "no binding"}
{"variant": "DATGGALD", "antigen binding call": "no binding"}
{"variant": "DRRRGALD", "antigen binding call": "binds"}
{"variant": "SGRGNALD", "antigen binding call": "no binding"}
{"variant": "VTATADWA", "antigen binding call": "no binding"}
{"variant": "VKGRADWD", "antigen binding call": "no binding"}
{"variant": "SEEEGAGD", "antigen binding call": "no binding"}
{"variant": "VAGTGDGV", "antigen binding call": "no binding"}
{"variant": "YRGKDALA", "antigen binding call": "binds"}
{"variant": "YRAKDALA", "antigen binding call": "binds"}
{"variant": "YRRKDALA", "antigen binding call": "binds"}
{"variant": "VRRKDFLA", "antigen binding call": "no binding"}
{"variant": "YAKRDALA", "antigen binding call": "no binding"}
{"variant": "DTTGSDWV", "antigen binding call": "no binding"}
{"variant": "VAGTGDVY", "antigen binding call": "no binding"}
{"variant": "YRGRGVGY", "antigen binding call": "binds"}
{"variant": "VRGRGVGY", "antigen binding call": "binds"}
{"variant": "VKGRSVGY", "antigen binding call": "no binding"}
{"variant": "YRGRDVGY", "antigen binding call": "no binding"}
{"variant": "VTGEDDWY", "antigen binding call": "no binding"}
{"variant": "DTKAADVA", "antigen binding call": "no binding"}
{"variant": "SEARSDGY", "antigen binding call": "no binding"}
{"variant": "YKGADFGD", "antigen binding call": "no binding"}
{"variant": "YKGRGYAD", "antigen binding call": "no binding"}
{"variant": "YGGRGDAD", "antigen binding call": "no binding"}
{"variant": "YKGRGDGD", "antigen binding call": "binds"}
{"variant": "YKGKGFGD", "antigen binding call": "no binding"}
{"variant": "YKGRGYGD", "antigen binding call": "binds"}
{"variant": "YKGRGFGD", "antigen binding call": "binds"}
{"variant": "YKGRGDAD", "antigen binding call": "binds"}
{"variant": "SAGRGYGD", "antigen binding call": "no binding"}
{"variant": "YAGRGDAD", "antigen binding call": "no binding"}
{"variant": "YEGGGDVA", "antigen binding call": "no binding"}
{"variant": "VGAEGVWS chain 1 G66S", "antigen binding call": "no binding"}
{"variant": "VEGGGDVD", "antigen binding call": "no binding"}
{"variant": "VAGAGDSV", "antigen binding call": "no binding"}
{"variant": "YKGRGVGD", "antigen binding call": "binds"}
{"variant": "VKTGGDGD", "antigen binding call": "no binding"}
{"variant": "YAGRGVGD", "antigen binding call": "no binding"}
{"variant": "YAGRGDLV", "antigen binding call": "no binding"}
{"variant": "YKGKGDGD", "antigen binding call": "binds"}
{"variant": "YAGRGDVD", "antigen binding call": "no binding"}
{"variant": "YAGRGDLD", "antigen binding call": "binds"}
{"variant": "VEEEDYSS", "antigen binding call": "no binding"}
{"variant": "FRAGGAAA", "antigen binding call": "binds"}
{"variant": "FRKGGAAA", "antigen binding call": "binds"}
{"variant": "FAAKTAAA", "antigen binding call": "no binding"}
{"variant": "FRARSAAA", "antigen binding call": "binds"}
{"variant": "YRGRSAGA", "antigen binding call": "binds"}
{"variant": "YRGGSAGA", "antigen binding call": "binds"}
{"variant": "DRGRDAGA", "antigen binding call": "no binding"}
{"variant": "VKGRGFWY", "antigen binding call": "no binding"}
{"variant": "VKGRADWY", "antigen binding call": "no binding"}
{"variant": "VKGRGSWY", "antigen binding call": "binds"}
{"variant": "VKGRGAWY", "antigen binding call": "binds"}
{"variant": "VKTGGAWY", "antigen binding call": "no binding"}
{"variant": "VAAAGAAV", "antigen binding call": "no binding"}
{"variant": "YKTRGSLD", "antigen binding call": "binds"}
{"variant": "DKEGGSAD", "antigen binding call": "no binding"}
{"variant": "YKTRGSAD", "antigen binding call": "binds"}
{"variant": "DKTGDSAD", "antigen binding call": "binds"}
{"variant": "YKTRSSAD", "antigen binding call": "binds"}
{"variant": "DKKEDSAD", "antigen binding call": "no binding"}
{"variant": "VKKESDSY", "antigen binding call": "no binding"}
{"variant": "YAREDDGA", "antigen binding call": "no binding"}
{"variant": "ARRGGSVD", "antigen binding call": "no binding"}
{"variant": "YRRGGSVD", "antigen binding call": "binds"}
{"variant": "YRRGTSVD", "antigen binding call": "binds"}
{"variant": "DATGGDWA", "antigen binding call": "no binding"}
{"variant": "YARRGDGA", "antigen binding call": "no binding"}
{"variant": "YRRRGSGA", "antigen binding call": "binds"}
{"variant": "YRRRGVGA", "antigen binding call": "binds"}
{"variant": "YRRRGAGA", "antigen binding call": "binds"}
{"variant": "YRRRGFGA", "antigen binding call": "binds"}
{"variant": "ARRRGSGA", "antigen binding call": "no binding"}
{"variant": "YARADDSA", "antigen binding call": "no binding"}
{"variant": "DTTGSSGV", "antigen binding call": "no binding"}
{"variant": "VEAGDDAA", "antigen binding call": "no binding"}
{"variant": "VKGRADLV", "antigen binding call": "no binding"}
{"variant": "YTGTSDWY", "antigen binding call": "no binding"}
{"variant": "DAGRGDGY", "antigen binding call": "no binding"}
{"variant": "VKGRGAGY", "antigen binding call": "binds"}
{"variant": "YKGRGVGY", "antigen binding call": "binds"}
{"variant": "YKGRGDGY", "antigen binding call": "binds"}
{"variant": "YKGRGDWY", "antigen binding call": "binds"}
{"variant": "DEGRGDWY", "antigen binding call": "no binding"}
{"variant": "VEGRGDGY", "antigen binding call": "no binding"}
{"variant": "VKGKDVGY", "antigen binding call": "no binding"}
{"variant": "VKGRGVGY", "antigen binding call": "no binding"}
{"variant": "DKEGGDAS", "antigen binding call": "no binding"}
{"variant": "DKEGGDVA", "antigen binding call": "no binding"}
{"variant": "DTAEDFGV", "antigen binding call": "no binding"}
{"variant": "YKGRGAGY", "antigen binding call": "binds"}
{"variant": "VGGTSDVF", "antigen binding call": "no binding"}
{"variant": "DGGKNDGS", "antigen binding call": "no binding"}
{"variant": "DTKRTAGD", "antigen binding call": "no binding"}
{"variant": "YRREGAGD", "antigen binding call": "binds"}
{"variant": "YRRRGAGD", "antigen binding call": "binds"}
{"variant": "YRRRGYGD", "antigen binding call": "binds"}
{"variant": "YRRRGVGS", "antigen binding call": "binds"}
{"variant": "VTGEDDVA", "antigen binding call": "no binding"}
{"variant": "DEGGTDVD", "antigen binding call": "no binding"}
{"variant": "DRGGDDLV", "antigen binding call": "no binding"}
{"variant": "DARGGDVY", "antigen binding call": "no binding"}
{"variant": "YRRRGDGD", "antigen binding call": "binds"}
{"variant": "YRRRGVGD", "antigen binding call": "binds"}
{"variant": "SEARSDVF", "antigen binding call": "no binding"}
{"variant": "DARGGDWV", "antigen binding call": "no binding"}
{"variant": "DRRGDDGV", "antigen binding call": "no binding"}
{"variant": "YTRGAAGV", "antigen binding call": "no binding"}
{"variant": "YRRGDSGV", "antigen binding call": "binds"}
{"variant": "YRRGASGV", "antigen binding call": "binds"}
{"variant": "YAGGDSGV", "antigen binding call": "no binding"}
{"variant": "ARRGAAGV", "antigen binding call": "no binding"}
{"variant": "DARADSLV", "antigen binding call": "no binding"}
